Test results taken from PubChem BioAssay (Tox21).
Several values for one entry are separate records, joined by “and”; a condition that tells them apart may be missing. Identical values can stand only once. Inconclusive results are not listed. Where a call stands in place of a potency, no number is given. Where a structure was tested more than once in an assay, its records may differ in their call. Activity calls are given as the source filed them. Unless noted, calls come from the whole dose curve.

Tests used:
[1] = Nuclear factor erythroid 2-related factor 2/antioxidant responsive element (Nrf2/ARE) small molecule agonists: qHTS cell viability counter screen in human keratinocytes (AID 1919968; active = well fitted curve in the direction sought with a large enough effect in the repeat runs; an effect the other way counts as inactive or inconclusive; note: nearly all actives have a fitted effect of over 55% in size)
In short: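 HaCaT ARE reporter line, 1,500 cells/well; 5 h settle, 37 C/5% CO2; cpd in DMSO pinned; 23 h exposure; CellTiter-Fluor, 1 h; fluorescence.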

[2] = Nuclear factor erythroid 2-related factor 2/antioxidant responsive element (Nrf2/ARE) small molecule agonists: luciferase reporter gene qHTS assay in human keratinocytes (AID 1919969); note: nearly all actives have a fitted effect of over 35% in size; note: potency is the fitted concentration of half-maximal effect
[3] = biological target: Gonadotropin-releasing hormone receptor (Homo sapiens) (UniProt P30968); test: Human gonadotropin-releasing hormone receptor (GnRHR) small molecule agonists, calcium flux assay in GnRHR-HEK293 cells (AID 1920063); note: nearly all actives have a fitted effect of over 35% in size
Gonadotropin-releasing hormone receptor (Homo sapiens), sequence (P30968 whole entry, looked up): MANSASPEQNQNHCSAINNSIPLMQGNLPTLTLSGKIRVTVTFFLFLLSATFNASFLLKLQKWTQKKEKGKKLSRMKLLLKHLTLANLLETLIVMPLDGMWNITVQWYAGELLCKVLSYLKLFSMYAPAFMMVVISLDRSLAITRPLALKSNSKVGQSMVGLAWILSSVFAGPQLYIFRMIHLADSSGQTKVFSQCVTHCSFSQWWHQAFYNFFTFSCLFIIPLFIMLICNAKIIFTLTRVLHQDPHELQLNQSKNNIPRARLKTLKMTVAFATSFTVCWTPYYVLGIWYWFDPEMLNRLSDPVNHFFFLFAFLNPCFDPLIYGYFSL
In short: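 GnRHR-HEK293, 1500 cells/well, 18 h 37 C/5% CO2; Ca dye 1 h 37 C; cpd pinned (DMSO), agonist mode; kinetic FL 480/540, 3 min, 1 s reads; 15 conc, n=3.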

[4] = biological target: KiSS-1 receptor (Homo sapiens) (UniProt Q969F8); test: Human kisspeptin (KISS1R) small molecule agonists, calcium flux assay in KISS1R-HEK293 cells (AID 1920064; active = well fitted curve in the direction sought with a large enough effect in the repeat runs; an effect the other way counts as inactive or inconclusive)
KiSS-1 receptor (Homo sapiens), sequence (Q969F8 whole entry, looked up): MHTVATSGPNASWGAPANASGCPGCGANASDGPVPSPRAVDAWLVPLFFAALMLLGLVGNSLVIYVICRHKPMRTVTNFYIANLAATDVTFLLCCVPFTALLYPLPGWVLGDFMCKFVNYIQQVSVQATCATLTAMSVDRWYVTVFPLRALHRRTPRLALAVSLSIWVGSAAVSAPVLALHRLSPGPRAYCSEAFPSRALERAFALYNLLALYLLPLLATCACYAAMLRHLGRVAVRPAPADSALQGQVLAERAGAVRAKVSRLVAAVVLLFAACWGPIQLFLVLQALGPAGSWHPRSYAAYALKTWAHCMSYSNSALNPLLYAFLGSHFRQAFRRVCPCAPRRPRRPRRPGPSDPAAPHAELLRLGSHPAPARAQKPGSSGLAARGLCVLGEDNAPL
In short: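 Stable human KISS1R HEK293 line; 18 h plating, 37 C/5% CO2; calcium dye 1 h 37 C; compound pin transfer; kinetic fluorescence Ex/Em 480/540, 3 min.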

[5] = G protein-coupled receptor (GPCR) small molecule agonists, calcium flux assay: HEK293 wild type cell line counter screen (AID 1920065)
In short: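 Kinetic fluorescence at Ex/Em 480/540, recorded every second over 3 min, served as the read-out after compound addition. Each compound was tested at 15 concentrations in triplicate on cells pre-loaded with calcium dye for 1 h.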

[6] = p53 small molecule agonists, cell-based qHTS assay with human liver microsomes: qHTS cell viability counter screen (AID 1963579); note: nearly all actives have a fitted effect of over 45% in size
In short: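 In this multiplexed counter screen, the reporter plates were subsequently treated with CellTiter-Glo so that cell viability, reflected by luminescence, could be recorded for p53RE-bla cells dosed 16 h with compounds under microsomal activation (HLM and NADPH).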

[7] = p53 small molecule agonists, cell-based qHTS assay: qHTS cell viability counter screen (AID 1963581); note: nearly all actives have a fitted effect of over 45% in size
In short: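 HCT-116 p53RE-bla cells, 4,000/well, plated 5 h before compound pin transfer; 16 h at 37 C; bla substrate 2 h RT; then CellTiter-Glo, 30 min RT, luminescence.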

[8] = p53 small molecule agonists, cell-based qHTS assay (AID 1963582; active = well fitted activation curve with a large enough effect in the signal ratio in the repeat runs, not every such curve was filed as active; the % refers to the signal ratio)
In short: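 Reporter line: p53RE-bla. Pre-incubation 5 h, 37 C, 5% CO2; compound (DMSO, pin tool) 16 h, 37 C; B/G FRET substrate 2 h RT; fluorescence intensity read.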

[9] = biological target: 5-hydroxytryptamine receptor 2A (Homo sapiens) (UniProt P28223); test: 5-hydroxytryptamine receptor 2A (HTR2A) small molecule antagonists, cell-based qHTS assay (AID 1963586); note: nearly all actives have a fitted effect of over 45% in size
5-hydroxytryptamine receptor 2A (Homo sapiens), sequence (P28223 whole entry, looked up): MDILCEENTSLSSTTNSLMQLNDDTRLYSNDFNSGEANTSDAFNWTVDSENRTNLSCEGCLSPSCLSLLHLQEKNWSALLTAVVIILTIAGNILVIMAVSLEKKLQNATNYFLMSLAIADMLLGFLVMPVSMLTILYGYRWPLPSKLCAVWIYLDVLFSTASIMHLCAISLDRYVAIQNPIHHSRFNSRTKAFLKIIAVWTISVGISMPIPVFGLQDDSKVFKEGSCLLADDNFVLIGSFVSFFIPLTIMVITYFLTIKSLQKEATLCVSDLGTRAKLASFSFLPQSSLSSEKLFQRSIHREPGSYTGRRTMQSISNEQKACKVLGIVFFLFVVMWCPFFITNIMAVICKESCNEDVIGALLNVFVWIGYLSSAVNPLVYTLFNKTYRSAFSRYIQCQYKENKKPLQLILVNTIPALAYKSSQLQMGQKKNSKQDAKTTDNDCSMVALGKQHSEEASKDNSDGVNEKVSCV
In short: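 Antagonist-mode intracellular calcium assay: DOI (4 nM) added after 5 min compound pre-incubation at room temperature to dye-loaded HTR2A-CHO cells. Fluorescence followed for 3 min, sampled every second.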

[10] = biological target: 5-hydroxytryptamine receptor 2A (Homo sapiens) (UniProt P28223); test: 5-hydroxytryptamine receptor 2A (HTR2A) small molecule agonists, cell-based qHTS assay (AID 1963587); note: nearly all actives have a fitted effect of over 30% in size
In short: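 CHO cells stably expressing human HTR2A, plated 18 h, loaded with calcium dye 1 h at 37 C. Agonist mode: compounds added and intracellular calcium fluorescence recorded kinetically for 2 min at 1 sec intervals.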

[11] = biological target: Muscarinic acetylcholine receptor M1 (Homo sapiens) (UniProt P11229); test: Cholinergic receptor muscarinic 1 (CHRM1) small molecule antagonists, cell-based qHTS assay (AID 1963588); note: nearly all actives have a fitted effect of over 40% in size; note: potency is the fitted concentration of half-maximal effect
Muscarinic acetylcholine receptor M1 (Homo sapiens), sequence (P11229 whole entry, looked up): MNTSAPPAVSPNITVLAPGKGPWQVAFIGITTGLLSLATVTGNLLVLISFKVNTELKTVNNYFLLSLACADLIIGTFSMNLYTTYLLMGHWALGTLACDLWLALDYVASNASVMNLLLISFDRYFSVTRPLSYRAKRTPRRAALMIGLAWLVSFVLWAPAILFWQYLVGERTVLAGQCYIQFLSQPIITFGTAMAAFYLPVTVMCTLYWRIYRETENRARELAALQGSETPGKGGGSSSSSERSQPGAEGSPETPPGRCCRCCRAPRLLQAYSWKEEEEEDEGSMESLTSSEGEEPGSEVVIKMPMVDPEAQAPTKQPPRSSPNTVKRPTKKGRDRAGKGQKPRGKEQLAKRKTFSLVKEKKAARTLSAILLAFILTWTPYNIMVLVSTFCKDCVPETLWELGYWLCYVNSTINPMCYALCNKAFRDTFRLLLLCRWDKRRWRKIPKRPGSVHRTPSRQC
In short: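 CHRM1-CHO calcium-flux assay, antagonist mode. Cells were seeded 18 h, dye-loaded 1 h at 37 C and given compound for 5 min at RT, then acetylcholine was added at 50nM. FDSS fluorescence was read 3 min; 15 concentrations, three runs.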

[12] = biological target: Muscarinic acetylcholine receptor M1 (Homo sapiens) (UniProt P11229); test: Cholinergic receptor muscarinic 1 (CHRM1) small molecule agonists, cell-based qHTS assay (AID 1963589); note: nearly all actives have a fitted effect of over 35% in size
In short: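 Human M1 in stable CHO line; 18 h plating, 1 h dye load 37 C; cpd added (agonist mode); Ca2+ fluorescence kinetic read, 1 s intervals; 15 conc, 3 runs.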

[13] = cAMP Responsive Elements (CRE) small molecule antagonists, cell-based qHTS assay (AID 1963591; active = well fitted inhibition curve with a large enough effect in the signal ratio in the repeat runs, not every such curve was filed as active; the % refers to the signal ratio)
In short: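 Beta-lactamase reporter read by FRET substrate (LiveBLAzer B/G) after 2 h at room temperature. CRE-bla HEK293T cells had received compound plus 0.25 uM (final) NKH477 for 3 h at 37 °C.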

[14] = biological target: Beta-2 adrenergic receptor (Homo sapiens) (UniProt P07550); test: Adrenergic beta2 receptor (ADRB2) small molecule agonists, cell-based qHTS assay (AID 1963593);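 note: CHO cells stably overexpressing human ADRB2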
Beta-2 adrenergic receptor (Homo sapiens), sequence (P07550 whole entry, looked up): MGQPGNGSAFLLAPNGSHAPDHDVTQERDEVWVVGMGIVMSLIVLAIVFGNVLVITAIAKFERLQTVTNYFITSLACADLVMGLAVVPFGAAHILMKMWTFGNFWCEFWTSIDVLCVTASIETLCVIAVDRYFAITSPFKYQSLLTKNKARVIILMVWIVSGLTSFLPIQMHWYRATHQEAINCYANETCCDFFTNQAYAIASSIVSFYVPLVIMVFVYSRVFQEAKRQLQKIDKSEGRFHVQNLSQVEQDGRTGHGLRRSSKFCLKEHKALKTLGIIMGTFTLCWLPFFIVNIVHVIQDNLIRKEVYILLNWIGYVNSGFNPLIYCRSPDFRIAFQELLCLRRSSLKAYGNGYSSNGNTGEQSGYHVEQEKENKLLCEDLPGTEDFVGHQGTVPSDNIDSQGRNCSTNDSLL
In short: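 CHO cells stably over-expressing ADRB2 were plated overnight at 37C, then dosed with compounds plus a stimulation mix containing 100uM IBMX and 25uM Ro-20-1724 for 0.5hr at room temperature. cAMP was measured by HTRF competition, 1hr.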

[15] = biological target: D(2) dopamine receptor (Homo sapiens) (UniProt P14416); test: Dopamine D2 receptor (DRD2) small molecule agonists, cell-based qHTS assay (AID 1963594); note: nearly all actives have a fitted effect of over 35% in size
D(2) dopamine receptor (Homo sapiens), sequence (P14416 whole entry, looked up): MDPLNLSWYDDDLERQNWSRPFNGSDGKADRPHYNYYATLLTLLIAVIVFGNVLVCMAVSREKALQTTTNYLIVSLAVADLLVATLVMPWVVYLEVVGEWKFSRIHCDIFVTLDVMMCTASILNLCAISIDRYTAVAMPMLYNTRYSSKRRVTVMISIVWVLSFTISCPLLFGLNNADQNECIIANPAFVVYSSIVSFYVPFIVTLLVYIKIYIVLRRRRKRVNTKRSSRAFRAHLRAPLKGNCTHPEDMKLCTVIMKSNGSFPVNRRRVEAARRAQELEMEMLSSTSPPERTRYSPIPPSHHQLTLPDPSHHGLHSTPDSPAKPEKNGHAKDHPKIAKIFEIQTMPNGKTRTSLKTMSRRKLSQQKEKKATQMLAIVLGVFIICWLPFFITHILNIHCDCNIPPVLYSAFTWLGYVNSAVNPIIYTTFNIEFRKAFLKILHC
In short: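 HEK293 cells stably expressing human DRD2, pre-treated with PDE inhibitor Ro20-1724 (0.1 mM final) and compound 10 min at room temperature, then stimulated with NKH477 (200nM […]) for 30 min. cAMP read by HTRF (665/620 nm).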

[16] = biological target: D(2) dopamine receptor (Homo sapiens) (UniProt P14416); test: Dopamine D2 receptor (DRD2) small molecule antagonists, cell-based qHTS assay (AID 1963595; active = well fitted inhibition curve with a large enough effect in the signal ratio in the repeat runs, with a control signal flat; the % refers to the signal ratio)
In short: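 HTRF cAMP read-out at 665 and 620 nm emission (340 nm excitation). Antagonist mode: compounds were tested against 12 nM quinpirole in DRD2-HEK293 cells, with 200 nM NKH477 raising cAMP and 0.1 mM Ro20-1724 blocking its breakdown.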

[17] = p53 small molecule agonists, cell-based qHTS assay with rat liver microsomes: qHTS cell viability counter screen (AID 1963580); note: nearly all actives have a fitted effect of over 45% in size; note: potency is the fitted concentration of half-maximal effect
In short: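 p53RE-bla HCT-116 cells were exposed 16 h at 37 C to compounds with rat liver microsomes (0.5 mg/mL) and NADPH (0.5 mg/mL). Viability was measured in the same wells as ATP content by CellTiter-Glo luminescence.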

[18] = cAMP Responsive Elements (CRE) small molecule agonists, cell-based qHTS assay (AID 1963590)
In short: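 HEK 293T CRE-bla, 2,000 cells/well, 18 h preincubation 37 C/5% CO2; cpds (DMSO) pinned, 3 h; LiveBLAzer B/G FRET substrate, 2 h RT.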

[19] = biological target: Beta-2 adrenergic receptor (Homo sapiens) (UniProt P07550); test: Adrenergic beta2 receptor (ADRB2) small molecule antagonists, cell-based qHTS assay (AID 1963592); note: series mostly up to about 92 µM; nearly all actives have a fitted effect of over 50% in size
In short: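 Cells (CHO, stable ADRB2 overexpression) incubated 18-20hr at 37C; compounds added from DMSO; agonist mix (1nM isoproterenol, 100uM IBMX, 25uM Ro-20-1724) added; 0.5hr RT; d2-cAMP and anti-cAMP-cryptate added; 1hr RT; 665/615 nm read.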

[20] = p53 small molecule agonists, cell-based qHTS assay with rat liver microsomes (AID 1963578)
In short: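 With rat liver microsomes and NADPH present (0.5 mg/mL final each), p53RE-bla cells are treated with compound for 16 h at 37 C. LiveBLAzer detection mixture is then applied for 2 h at room temperature in the dark.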

Compound	Potency [1]	Potency [2]	Potency [3]	Potency [4]	Potency [5]	Potency [6]	Potency [7]	Potency [8]	Potency [9]	Potency [10]	Potency [11]	Potency [12]	Potency [13]	Potency [14]	Potency [15]	Potency [16]	Potency [17]	Potency [18]	Potency [19]	Potency [20]
CCCCCCCCC(=O)O	inactive	inactive	inactive	inactive	inactive	inactive	inactive	inactive	inactive	inactive	inactive	inactive	inactive	inactive	inactive	inactive	–	–	–	–
Oc1ccc(Cc2ccccc2O)cc1	inactive	inactive	inactive	inactive	inactive	–	inactive	inactive	inactive	inactive	inactive	inactive	inactive	inactive	inactive	inactive	36.8 µM (active) and inactive	inactive	inactive	–
CCCCOCCOCCSC#N	inactive	inactive	inactive	inactive	inactive	inactive	inactive	inactive	inactive	inactive	inactive	inactive	inactive	inactive	inactive	inactive	inactive	inactive	inactive	inactive
CC(=O)Oc1ccc(C)cc1	inactive	inactive	inactive	inactive	inactive	inactive	inactive	inactive	inactive	inactive	inactive	inactive	inactive	–	inactive	–	inactive	inactive	inactive	inactive
CCCCCCCCCCN	inactive	inactive	inactive	inactive	inactive	–	inactive	inactive	inactive	inactive	inactive	inactive	inactive	inactive	–	inactive	inactive	inactive	inactive	inactive
Cc1ccncc1	inactive	inactive	inactive	inactive	inactive	inactive	inactive	inactive	inactive	inactive	–	inactive	inactive	–	inactive	inactive	inactive	inactive	inactive	inactive
O=[N+]([O-])C(CO)(CO)CO	inactive	inactive	inactive	inactive	inactive	inactive	inactive	inactive	inactive	inactive	inactive	inactive	–	inactive	inactive	inactive	inactive	inactive	–	inactive
CC1=NN(c2ccccc2)C(=O)C1	inactive	inactive	inactive	inactive	inactive	inactive	inactive	inactive	–	–	–	–	inactive	inactive	inactive	inactive	inactive	inactive	inactive	inactive
COC(=O)CCCCC(=O)OC	inactive	inactive	inactive	inactive	inactive	inactive	inactive	–	inactive	–	inactive	–	–	–	inactive	inactive	inactive	inactive	inactive	–
O=Cc1ccc(CO)o1	inactive	inactive	inactive	inactive	inactive	inactive	inactive	inactive	inactive	inactive	inactive	inactive	inactive	inactive	inactive	inactive	–	inactive	inactive	–
NC(=O)c1ncn([C@@H]2O[C@H](CO)[C@@H](O)[C@H]2O)n1	inactive	inactive	inactive	inactive	inactive	inactive	inactive	–	–	–	–	–	–	inactive	inactive	–	inactive	inactive	inactive	–
[O-]/[N+](=N\O)c1ccccc1	inactive	68 µM (active) and 34.4 µM (active)	inactive	inactive	inactive	inactive	inactive	inactive	inactive	inactive	inactive	inactive	inactive	–	inactive	inactive	inactive	inactive	inactive	inactive
NCCCCCCN	inactive	inactive	inactive	inactive	inactive	inactive	inactive	inactive	inactive	inactive	inactive and 16.8 µM (active)	inactive	inactive	inactive	inactive	–	inactive	inactive	inactive	inactive
Oc1cccc(O)c1	inactive	inactive	inactive	inactive	inactive	inactive	inactive	inactive	inactive	inactive	inactive	inactive	inactive	–	inactive	inactive	inactive	inactive	inactive	inactive
CCCCNC(=O)NS(=O)(=O)c1ccc(C)cc1	inactive	inactive	inactive	inactive	inactive	inactive	inactive	inactive	inactive	inactive	inactive	inactive	–	inactive	inactive	inactive	inactive	inactive	inactive	inactive
CCCCCCCCCCCO	inactive	inactive	inactive	inactive	inactive	inactive	inactive	inactive	inactive	inactive	inactive	inactive	inactive	–	inactive	inactive	inactive	inactive	inactive	inactive
